# Results filed as inconclusive are left out. Entries that show only a call come without a potency. Activity calls are given as the source filed them. Unless noted, calls come from the whole dose curve; as a rule, active = well fitted curve in the direction sought with a large enough effect; inconclusive = small, poorly fitted or top-dose-only effect, or another doubt; inactive = no such curve, though single readings can be large; an effect the other way counts as inactive or inconclusive.
# Assays:
# [1] = Validation screen for small molecules that induce DNA re-replication in SW480 colon adenocarcinoma cells (AID 504364)
# Procedure, shortened: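 Cells are treated 48 hr with test compound, stained 40 min with Hoechst at 37 C, and scanned for nuclear fluorescence; compounds inducing re-replication increase nuclei with elevated intensity.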
# [2] = molecular target: Peptidyl-prolyl cis-trans isomerase NIMA-interacting 1 (Homo sapiens) (UniProt Q13526); experiment: qHTS Validation Assay to Find Inhibitors of Pin1 (AID 504536; active = well fitted inhibition curve with a large enough effect in the polarisation, with a control signal flat, not every such curve was filed as active; the % refers to the polarisation)
# Procedure, shortened: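 Fluorescence polarization competition: compounds (titration) displace HiFluor-488-labeled Pin1-1b peptide from Pin1 (0.3 uM final) in pH 7.5 HEPES buffer with DTT, 10 min at room temperature; %Activity normalized to no-enzyme wells, curves fitted.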
# [3] = molecular target: Phosphoglycerate kinase, glycosomal (Trypanosoma brucei brucei) (UniProt P07378); experiment: qHTS Validation Assay to Find Inhibitors of Phosphoglycerate Kinase (AID 504547); note: potency is the fitted concentration of half-maximal effect
# Procedure, shortened: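 Inhibition of the enzyme is judged by a Kinase-Glo Plus luminescent signal following a one-hour incubation at room temperature. Because 1,3-BPG is unstable, it is made in situ by GAPDH at 100nM final; no-PGK wells define the baseline.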
# [4] = molecular target: phosphoglycerate mutase (Leishmania major) (UniProt Q4Q090); experiment: qHTS Validation Assay to Find Inhibitors of Phosphoglycerate Mutase (AID 504548); conditions: Potency: inhibition qHTS;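 note: end-point luminescence from Kinase-GloPlus after the PGAM reaction; series mostly up to about 58 µM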
# Procedure, shortened: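 L. major PGAM (1.25nM final) was added to substrate buffer and pinned compound, incubated 45 minutes at room temperature, then Kinase-GloPlus added; luminescence read after 10 minutes. Buffer: 100 mM TEA pH 7.6, 5 mM MgCl2, 0.01% Tween-20.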
# [5] = molecular target: Ubiquitin carboxyl-terminal hydrolase 1 (Homo sapiens) (UniProt O94782); experiment: Inhibitors of USP1/UAF1: Pilot qHTS (AID 504865); note: nearly all actives have a fitted effect of over 35% in size; note: potency is the fitted concentration of half-maximal effect
# Procedure, shortened: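 Enzyme-free wells gave the negative control, while test wells held 1nM USP1/UAF1 preincubated with compound for 15 min at room temperature. Ub-Rho at 150nM final started the reaction, and fluorescence at 480/540 nm was recorded kinetically.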
# [6] = qHTS for Inhibitors of ATXN expression: Validation of Cytotoxic Assay (AID 588349);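 note: cells exposed to compound for 72 hr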
# Procedure, shortened: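 HEK293, compound dose series, 72 hr / 37 degrees C; viability via CellTiter Glo (intracellular ATP).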
# [7] = qHTS for Inhibitors of ATXN expression: Validation (AID 588378); note: nearly all actives have a fitted effect of over 75% in size; note: potency is the fitted concentration of half-maximal effect
# Procedure, shortened: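 After a 2 h attachment and 24 h compound incubation, HEK293-ATXN2-FFLuc wells are read for fluorescence at 405 nm excitation/525 nm emission as a viability measure, then for Bright-Glo luminescence reflecting ATXN2 expression.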
# [8] = molecular target: DNA dC->dU-editing enzyme APOBEC-3G (Homo sapiens) (UniProt Q9HC16); experiment: qHTS for inhibitors of Vif-A3G interactions: Validation (AID 588379)
# Procedure, shortened: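 HeLa cells stably expressing Vif and A3G-eYFP, 700 cells/well, incubated overnight at 37 deg C, then exposed to compound overnight at 37 deg C. Inhibition of Vif-mediated degradation read as increased yellow fluorescence (Ex 488/Em 500-530) by laser-scanning cytometry.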
# [9] = qHTS assay for small molecule antagonists of peroxisome proliferator-activated receptor delta signaling (AID 588535; active = well fitted inhibition curve with a large enough effect in the signal ratio, with a control signal flat, not every such curve was filed as active; the % refers to the signal ratio; note: potency is the fitted concentration of half-maximal effect;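 for max response: cells co-treated with a PPAR-delta agonist as stimulator during compound exposure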); conditions: HEK293T PPARd-UAS-bla, beta-lactamase FRET ratio, 18 h; 460 nm channel
# Procedure, shortened: (§1)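 Cell-based beta-lactamase assay in antagonist mode: 4000 HEK293T PPAR-delta-UAS-bla cells per well, 5 hr preincubation then 18 hr compound incubation at 37 C. IC50 obtained by Hill equation fitting.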
# [10] = molecular target: Peroxisome proliferator-activated receptor delta (Homo sapiens) (UniProt Q03181); experiment: as above
# Procedure, shortened: as §1
# [11] = molecular target: Estrogen receptor (Homo sapiens) (UniProt P03372); experiment: qHTS assay for small molecule antagonists of estrogen receptor alpha signaling (AID 588513; active = well fitted curve in the direction sought with a large enough effect in the signal ratio, with a control signal flat, not every such curve was filed as active; the % refers to the signal ratio)
# Procedure, shortened: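 Antagonist-mode qHTS in ER-alpha-UAS-bla HEK 293 cells: compound titration, 0.5nM estradiol for 18 h, CCF4 fluorescence, Hill-derived IC50.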
# [12] = molecular target: Estrogen receptor (Homo sapiens) (UniProt P03372); experiment: qHTS assay for small molecule agonists of estrogen receptor alpha signaling (AID 588514; calls by dose curve; note: nearly all actives have a fitted effect of over 70% in size)
# Procedure, shortened: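 Reporter-gene assay. […] controls beta-lactamase in HEK 293 GripTite cells; after 18 hrs with compound, CCF4 substrate is added for 2 hrs and fluorescence is read.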
# [13] = molecular target: Peroxisome proliferator-activated receptor gamma (Homo sapiens) (UniProt P37231); experiment: qHTS assay for small molecule agonists of peroxisome proliferator-activated receptor gamma signaling (AID 588536; active = well fitted curve in the direction sought with a large enough effect in the signal ratio, with a control signal flat, not every such curve was filed as active; the % refers to the signal ratio)
# Procedure, shortened: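 Ratiometric blue/green fluorescence (405 nm excitation; 460 and 530 nm emission) from CCF4-loaded HEK293 reporter cells serves as signal. Exposure to test compounds lasts 16 h at 37 C in medium containing 1% charcoal/dextran-treated serum.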
# [14] = molecular target: Peroxisome proliferator-activated receptor gamma (Homo sapiens) (UniProt P37231); experiment: qHTS assay for small molecule antagonists of peroxisome proliferator-activated receptor gamma signaling (AID 588537; active = well fitted inhibition curve with a large enough effect in the signal ratio, with a control signal flat, not every such curve was filed as active; the % refers to the signal ratio;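 note: reporter cells co-stimulated with 50 nM rosiglitazone agonist during compound treatment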)
# Procedure, shortened: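 Inhibitors of agonist-stimulated UAS-bla reporter activity were sought in HEK293 cells; rosiglitazone (50 nM) defined full signal and DMSO baseline. Curves fitted to Hill model gave IC50 and efficacy.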
# [15] = molecular target: Vitamin D3 receptor (Homo sapiens) (UniProt P11473); experiment: qHTS assay for small molecule antagonists of vitamin D receptor signaling (AID 588541; calls by dose curve;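 note: receptor activated by calcitriol during compound treatment; series mostly up to about 77 µM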)
# Procedure, shortened: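 Antagonist-mode beta-lactamase reporter assay: HEK293T VDR-UAS-bla cells were exposed to titrated compound alongside 1-alpha,25-dihydroxyvitamin D3 at 3 nM final for 16 h. Values were normalized to the 50 nM agonist control and DMSO basal, with IC50 and efficacy from Hill equation fits.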
# [16] = molecular target: Glucocorticoid receptor (Homo sapiens) (UniProt P04150); experiment: qHTS assay for small molecule agonists of glucocorticoid receptor signaling (AID 588532; active = well fitted curve in the direction sought with a large enough effect in the signal ratio, with a control signal flat; the % refers to the signal ratio); conditions: HeLa MMTV-bla, beta-lactamase ratio, agonist, 18 h; stronger effect = higher value; percent of dexamethasone control, DMSO zero
# Procedure, shortened: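 Using MMTV-bla HeLa cells in medium with 1% stripped FBS and 25 mM HEPES, compounds were titrated and incubated overnight-length (18 h). Beta-lactamase cleavage of CCF4 was quantified by dual-emission fluorescence.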
# [17] = molecular target: Glucocorticoid receptor (Homo sapiens) (UniProt P04150); experiment: qHTS assay for small molecule antagonists of glucocorticoid receptor signaling (AID 588533; active = well fitted inhibition curve with a large enough effect in the signal ratio, with a control signal flat, not every such curve was filed as active; the % refers to the signal ratio;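 note: cells stimulated with 2 nM dexamethasone as agonist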)
# Procedure, shortened: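 Antagonist-mode qHTS: compound titrations added to GRE-bla HeLa cells, then dexamethasone 2 nM final; 18 h, 37 C. CCF4 FRET fluorescence normalized to dexamethasone and DMSO; IC50 from Hill fit.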
# phosphoglycerate mutase (Leishmania major), sequence (Q4Q090 1-553): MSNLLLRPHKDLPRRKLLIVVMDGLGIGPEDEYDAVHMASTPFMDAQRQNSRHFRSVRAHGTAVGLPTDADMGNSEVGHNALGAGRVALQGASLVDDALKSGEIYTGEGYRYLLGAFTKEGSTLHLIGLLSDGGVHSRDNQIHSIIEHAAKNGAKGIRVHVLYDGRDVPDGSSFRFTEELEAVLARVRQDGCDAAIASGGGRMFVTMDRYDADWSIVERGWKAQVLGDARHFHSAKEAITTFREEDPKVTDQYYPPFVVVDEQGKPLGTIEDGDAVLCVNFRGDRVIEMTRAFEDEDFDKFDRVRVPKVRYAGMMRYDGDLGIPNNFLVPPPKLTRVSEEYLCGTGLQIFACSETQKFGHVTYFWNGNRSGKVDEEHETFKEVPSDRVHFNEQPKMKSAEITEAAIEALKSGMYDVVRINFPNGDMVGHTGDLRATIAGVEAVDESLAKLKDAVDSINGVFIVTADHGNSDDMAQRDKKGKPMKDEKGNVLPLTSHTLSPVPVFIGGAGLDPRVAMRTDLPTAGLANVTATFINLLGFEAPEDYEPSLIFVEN
# DNA dC->dU-editing enzyme APOBEC-3G (Homo sapiens), sequence (Q9HC16 whole entry, looked up): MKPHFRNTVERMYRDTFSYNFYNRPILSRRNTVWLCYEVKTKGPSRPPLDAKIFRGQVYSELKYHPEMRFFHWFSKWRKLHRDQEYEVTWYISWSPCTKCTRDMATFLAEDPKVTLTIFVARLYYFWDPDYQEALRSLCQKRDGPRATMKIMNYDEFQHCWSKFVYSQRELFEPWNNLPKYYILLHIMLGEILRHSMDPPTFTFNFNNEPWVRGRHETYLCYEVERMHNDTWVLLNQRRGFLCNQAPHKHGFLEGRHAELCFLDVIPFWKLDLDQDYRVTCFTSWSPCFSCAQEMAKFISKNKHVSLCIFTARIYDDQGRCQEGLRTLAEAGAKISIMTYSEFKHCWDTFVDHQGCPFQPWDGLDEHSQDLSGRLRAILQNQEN
# Peptidyl-prolyl cis-trans isomerase NIMA-interacting 1 (Homo sapiens), sequence (Q13526 whole entry, looked up): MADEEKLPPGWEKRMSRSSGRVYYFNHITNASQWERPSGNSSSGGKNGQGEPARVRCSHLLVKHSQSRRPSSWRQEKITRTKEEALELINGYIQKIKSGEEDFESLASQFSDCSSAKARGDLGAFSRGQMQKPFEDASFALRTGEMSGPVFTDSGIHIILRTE
# Peroxisome proliferator-activated receptor gamma (Homo sapiens), sequence (P37231 whole entry, looked up): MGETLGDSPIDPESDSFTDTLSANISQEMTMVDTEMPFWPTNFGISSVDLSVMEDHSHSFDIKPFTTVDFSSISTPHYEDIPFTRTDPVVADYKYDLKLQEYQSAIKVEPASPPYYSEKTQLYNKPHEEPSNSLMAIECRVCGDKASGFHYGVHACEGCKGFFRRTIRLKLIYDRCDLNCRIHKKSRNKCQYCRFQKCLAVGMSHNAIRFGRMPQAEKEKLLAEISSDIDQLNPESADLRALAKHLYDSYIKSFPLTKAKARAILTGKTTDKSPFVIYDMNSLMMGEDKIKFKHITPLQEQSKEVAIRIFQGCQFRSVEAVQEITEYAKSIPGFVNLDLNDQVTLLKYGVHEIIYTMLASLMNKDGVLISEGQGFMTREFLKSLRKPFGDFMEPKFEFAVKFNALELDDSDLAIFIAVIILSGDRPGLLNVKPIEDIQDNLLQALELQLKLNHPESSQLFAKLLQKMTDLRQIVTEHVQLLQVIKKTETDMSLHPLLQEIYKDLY
# Ubiquitin carboxyl-terminal hydrolase 1 (Homo sapiens), sequence (O94782 whole entry, looked up): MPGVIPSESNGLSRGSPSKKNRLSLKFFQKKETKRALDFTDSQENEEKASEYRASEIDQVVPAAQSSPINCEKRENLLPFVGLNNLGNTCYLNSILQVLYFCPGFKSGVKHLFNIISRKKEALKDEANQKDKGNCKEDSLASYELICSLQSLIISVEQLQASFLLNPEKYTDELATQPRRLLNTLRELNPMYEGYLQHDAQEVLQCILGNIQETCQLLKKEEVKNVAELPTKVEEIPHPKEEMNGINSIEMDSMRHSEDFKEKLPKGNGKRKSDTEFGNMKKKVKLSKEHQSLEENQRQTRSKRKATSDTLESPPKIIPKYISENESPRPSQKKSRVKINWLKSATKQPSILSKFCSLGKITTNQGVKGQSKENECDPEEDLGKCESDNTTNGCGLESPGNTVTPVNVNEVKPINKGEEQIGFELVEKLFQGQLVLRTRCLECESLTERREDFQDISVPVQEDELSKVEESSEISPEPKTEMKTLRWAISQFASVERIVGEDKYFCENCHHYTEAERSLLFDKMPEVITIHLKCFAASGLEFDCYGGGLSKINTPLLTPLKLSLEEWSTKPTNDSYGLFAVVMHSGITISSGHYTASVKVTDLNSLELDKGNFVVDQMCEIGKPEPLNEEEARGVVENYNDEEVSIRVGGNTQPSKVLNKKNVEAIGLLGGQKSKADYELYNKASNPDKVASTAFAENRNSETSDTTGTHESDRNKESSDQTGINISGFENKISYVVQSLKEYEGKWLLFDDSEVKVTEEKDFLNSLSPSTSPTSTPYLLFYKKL
# Estrogen receptor (Homo sapiens), sequence (P03372 whole entry, looked up): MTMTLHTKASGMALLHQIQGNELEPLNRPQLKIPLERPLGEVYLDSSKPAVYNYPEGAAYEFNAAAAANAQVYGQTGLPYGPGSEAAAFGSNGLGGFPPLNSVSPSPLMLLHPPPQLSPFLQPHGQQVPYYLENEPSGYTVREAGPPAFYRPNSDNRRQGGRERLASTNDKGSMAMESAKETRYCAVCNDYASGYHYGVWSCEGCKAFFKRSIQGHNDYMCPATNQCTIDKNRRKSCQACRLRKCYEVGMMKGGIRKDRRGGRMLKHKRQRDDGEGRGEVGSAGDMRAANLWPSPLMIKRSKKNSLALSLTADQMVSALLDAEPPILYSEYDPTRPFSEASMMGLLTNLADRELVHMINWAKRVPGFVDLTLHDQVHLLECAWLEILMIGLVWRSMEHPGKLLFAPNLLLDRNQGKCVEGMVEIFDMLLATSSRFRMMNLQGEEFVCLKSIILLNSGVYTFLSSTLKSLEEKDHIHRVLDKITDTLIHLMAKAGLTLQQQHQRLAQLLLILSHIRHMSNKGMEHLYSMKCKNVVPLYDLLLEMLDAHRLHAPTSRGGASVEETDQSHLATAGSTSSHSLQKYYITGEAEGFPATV
# Phosphoglycerate kinase, glycosomal (Trypanosoma brucei brucei), sequence (P07378 whole entry, looked up): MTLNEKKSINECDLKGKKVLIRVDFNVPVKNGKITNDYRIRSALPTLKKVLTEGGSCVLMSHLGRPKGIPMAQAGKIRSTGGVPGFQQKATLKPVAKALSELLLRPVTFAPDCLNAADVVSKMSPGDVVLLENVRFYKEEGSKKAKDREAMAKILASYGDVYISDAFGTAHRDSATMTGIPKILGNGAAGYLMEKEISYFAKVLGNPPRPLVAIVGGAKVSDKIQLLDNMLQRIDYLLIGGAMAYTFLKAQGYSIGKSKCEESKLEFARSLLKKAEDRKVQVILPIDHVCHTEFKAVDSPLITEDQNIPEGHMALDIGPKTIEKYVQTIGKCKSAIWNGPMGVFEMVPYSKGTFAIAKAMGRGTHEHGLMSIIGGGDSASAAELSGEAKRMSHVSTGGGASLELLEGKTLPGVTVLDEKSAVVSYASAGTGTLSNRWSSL
# Glucocorticoid receptor (Homo sapiens), sequence (P04150 whole entry, looked up): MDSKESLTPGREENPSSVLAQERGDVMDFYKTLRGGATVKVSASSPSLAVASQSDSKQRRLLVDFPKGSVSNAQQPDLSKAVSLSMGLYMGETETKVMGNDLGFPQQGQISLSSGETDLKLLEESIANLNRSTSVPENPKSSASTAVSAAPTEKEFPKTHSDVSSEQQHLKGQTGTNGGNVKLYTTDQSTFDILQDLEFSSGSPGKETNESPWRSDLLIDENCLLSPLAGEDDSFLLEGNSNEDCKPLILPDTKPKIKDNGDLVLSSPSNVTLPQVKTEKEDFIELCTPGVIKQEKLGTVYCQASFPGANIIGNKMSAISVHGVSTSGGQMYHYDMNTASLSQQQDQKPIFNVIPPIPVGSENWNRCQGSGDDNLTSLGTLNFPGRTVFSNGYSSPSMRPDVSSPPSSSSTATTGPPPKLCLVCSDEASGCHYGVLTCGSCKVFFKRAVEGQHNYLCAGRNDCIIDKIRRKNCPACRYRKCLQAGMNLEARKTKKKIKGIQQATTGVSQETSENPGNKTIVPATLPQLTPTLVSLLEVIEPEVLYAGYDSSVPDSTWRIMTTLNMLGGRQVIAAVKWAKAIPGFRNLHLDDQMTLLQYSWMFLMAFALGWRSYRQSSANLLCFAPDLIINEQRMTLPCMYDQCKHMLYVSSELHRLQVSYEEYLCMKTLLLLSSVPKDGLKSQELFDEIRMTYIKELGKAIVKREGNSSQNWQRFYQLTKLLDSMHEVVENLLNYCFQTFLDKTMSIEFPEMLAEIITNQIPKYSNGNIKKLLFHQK
# Vitamin D3 receptor (Homo sapiens), sequence (P11473 whole entry, looked up): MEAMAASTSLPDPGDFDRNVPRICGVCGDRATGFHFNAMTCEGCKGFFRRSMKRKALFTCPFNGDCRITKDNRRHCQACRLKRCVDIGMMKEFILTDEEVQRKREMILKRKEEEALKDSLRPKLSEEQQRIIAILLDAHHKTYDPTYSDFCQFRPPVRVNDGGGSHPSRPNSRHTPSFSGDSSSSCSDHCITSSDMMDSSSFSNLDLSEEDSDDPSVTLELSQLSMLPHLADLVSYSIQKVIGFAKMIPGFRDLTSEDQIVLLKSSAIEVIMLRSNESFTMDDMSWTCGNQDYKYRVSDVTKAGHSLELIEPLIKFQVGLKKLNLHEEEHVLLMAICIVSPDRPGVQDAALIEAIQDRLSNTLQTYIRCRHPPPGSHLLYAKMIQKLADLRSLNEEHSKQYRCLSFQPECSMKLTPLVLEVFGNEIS
smiles,measurement,setting,value
Cc1ccccc1CNc1ncnc2c1ncn2C1OC(CO)C(O)C1O (stereo not given),Potency,[1],inactive
same,Potency,[2],inactive
same,Potency,[3],inactive
same,Potency,[4],inactive
same,Potency,[5],inactive
same,Potency,[6],inactive
same,Potency,[7],inactive
COc1ccc(NC(=O)/C=C/c2ccc(Cl)cc2)cc1,Potency,[1],inactive
same,Potency,[2],inactive
Nc1ccn([C@@H]2O[C@H](CO)[C@@H](O)[C@@H]2O)c(=O)n1,Potency,[1],inactive
CC(=O)SCC[N+](C)(C)C,Potency,[1],inactive
same,Potency,[2],inactive
same,Potency,[3],inactive
same,Potency,[4],inactive
same,Potency,[5],inactive
same,Potency,[6],inactive
same,Potency,[7],inactive
Oc1ccc(C2CNCc3sccc32)cc1O (stereo not given),Potency,[1],inactive
same,Potency,[2],inactive
same,Potency,[3],inactive
same,Potency,[4],inactive
same,Potency,[5],inactive
NC(=O)C(=O)O,Potency,[1],inactive
same,Potency,[2],inactive
same,Potency,[3],inactive
same,Potency,[4],inactive
same,Potency,[5],inactive
same,Potency,[6],inactive
same,Potency,[7],inactive
CC1(C)CCC=[N+]1[O-],Potency,[1],inactive
same,Potency,[2],inactive
same,Potency,[3],inactive
same,Potency,[4],inactive
same,Potency,[5],inactive
same,Potency,[6],inactive
CCCCCCCC/C=C\CCCCCCCC(=O)NCCO,Potency,[1],inactive
same,Potency,[2],inactive
same,Potency,[3],inactive
same,Potency,[4],inactive
same,Potency,[6],inactive
same,Potency,[7],inactive
same,Potency,[8],inactive
c1cnc2c(c1)ccc1cccnc12,Potency,[1],inactive
same,Potency,[2],inactive
same,Potency,[3],inactive
same,Potency,[4],inactive
same,Potency,[5],inactive
same,Potency,[7],3.55 µM (active)
same,max response,[9],-78.3%
same,Potency,[10],17.8 µM (active)
NCCCCC(=O)O,Potency,[1],inactive
same,Potency,[2],inactive
same,Potency,[3],inactive
same,Potency,[4],inactive
same,Potency,[5],inactive
same,Potency,[6],inactive
same,Potency,[7],inactive
N[C@@H](CC(=O)O)C(=O)O,Potency,[1],inactive
same,Potency,[2],inactive
same,Potency,[3],inactive
same,Potency,[4],inactive
same,Potency,[5],inactive
same,Potency,[6],inactive
same,Potency,[7],inactive
same,Potency,[8],inactive
CN1CCC[C@H]1c1cccnc1,Potency,[1],inactive
same,Potency,[2],inactive
same,Potency,[3],inactive
same,Potency,[4],inactive
same,Potency,[5],inactive
same,Potency,[6],inactive
same,Potency,[7],inactive
same,Potency,[8],inactive
same,outcome,[11],inactive
same,Potency,[12],inactive
same,outcome,[13],inactive
same,Potency,[14],inactive
same,outcome,[15],inactive
CC(C)(C=O)Cc1cc(C(C)(C)C)c(O)c(C(C)(C)C)c1,Potency,[1],inactive
same,Potency,[2],inactive
same,Potency,[3],inactive
same,Potency,[4],inactive
same,Potency,[5],inactive
same,Potency,[8],inactive
CC(COc1ccc(/C=C/c2ccccc2)cc1)[N+](C)(C)C (stereo not given),Potency,[1],inactive
same,Potency,[2],inactive
same,Potency,[3],inactive
same,Potency,[4],inactive
same,Potency,[5],inactive
same,Potency,[6],inactive
same,Potency,[7],inactive
COc1ccccc1CNCCCCCCNCCCCCCCCNCCCCCCNCc1ccccc1OC,Potency,[1],inactive
same,Potency,[2],inactive
same,Potency,[3],inactive
same,Potency,[5],inactive
NCCNC(=O)c1ncsc1-c1cccc(F)c1,Potency,[1],inactive
same,Potency,[2],inactive
same,Potency,[3],inactive
same,Potency,[4],inactive
same,Potency,[5],inactive
same,Potency,[6],inactive
same,Potency,[7],inactive
Oc1cc(O)cc(/C=C/c2ccc(O)c(O)c2)c1,Potency,[1],inactive
same,Potency,[2],inactive
same,Potency,[3],23.9 µM (active)
same,Potency,[4],inactive
same,Potency,[5],inactive
same,Potency,[7],inactive
CC12C(=O)OC(=O)C1(C)C1CCC2O1 (stereo not given),Potency,[1],inactive
same,Potency,[2],inactive
same,Potency,[3],inactive
same,Potency,[4],inactive
same,Potency,[5],inactive
same,Potency,[8],inactive
O=C(O)CNC(=O)C(CS)Cc1ccccc1 (stereo not given),Potency,[1],inactive
same,Potency,[2],inactive
same,Potency,[3],inactive
same,Potency,[4],inactive
same,Potency,[6],inactive
C[C@@H](CN1CCC(Cc2ccccc2)CC1)[C@@H](O)c1ccc(O)cc1,Potency,[1],inactive
same,Potency,[2],inactive
same,Potency,[3],inactive
same,Potency,[4],inactive
same,Potency,[5],inactive
same,Potency,[6],inactive
same,Potency,[7],inactive
same,Potency,[8],inactive
CC(C)Cc1ccc([C@H](C)C(=O)O)cc1,Potency,[1],inactive
same,Potency,[2],inactive
same,Potency,[3],inactive
same,Potency,[4],inactive
same,Potency,[5],inactive
same,Potency,[6],inactive
same,Potency,[7],inactive
CN(C)CCC(c1ccc(Cl)cc1)c1ccccn1 (stereo not given),Potency,[1],inactive
same,Potency,[2],inactive
same,Potency,[3],inactive
same,Potency,[4],inactive
same,Potency,[5],inactive
same,activation,[16],0.717% (inactive)
same,Potency,[17],inactive
same,outcome,[13],inactive
CCCn1c(=O)c2[nH]c(-c3ccc(OCC(=O)NCCN)cc3)nc2n(CCC)c1=O,Potency,[1],inactive
same,Potency,[2],inactive
same,Potency,[3],inactive
same,Potency,[5],inactive
CC(=O)N[C@H](C(=O)O)C(C)(C)SN=O,Potency,[1],inactive
same,Potency,[2],inactive
same,Potency,[3],inactive
same,Potency,[4],inactive
same,Potency,[5],inactive
same,Potency,[6],inactive
same,Potency,[7],inactive
COc1ccc(/C=C/C(=O)Nc2ccccc2C(=O)O)cc1OC,Potency,[1],inactive
same,Potency,[2],inactive
same,Potency,[3],inactive
same,Potency,[4],inactive
same,Potency,[6],inactive
CCCCC/C=C\CC(O)/C=C/c1cccc(CC(O)CCCCO)n1 (stereo not given),Potency,[1],inactive
same,Potency,[2],inactive
same,Potency,[3],inactive
same,Potency,[4],inactive
same,Potency,[6],inactive
Fc1ccc(C(OCCCc2cnc[nH]2)c2ccc(F)cc2)cc1,Potency,[1],inactive
same,Potency,[2],inactive
same,Potency,[3],inactive
same,Potency,[4],inactive
same,Potency,[6],inactive
CCCCN1CCC(n2c(=O)[nH]c3ccccc32)CC1,Potency,[1],inactive
same,Potency,[2],inactive
same,Potency,[3],inactive
same,Potency,[4],inactive
same,Potency,[5],inactive
same,Potency,[6],inactive
same,Potency,[7],inactive
O=C(O)c1cc(=O)c2c(Cl)cc(Cl)cc2[nH]1,Potency,[1],inactive
same,Potency,[2],inactive
same,Potency,[3],inactive
same,Potency,[4],inactive
same,Potency,[5],inactive
same,Potency,[6],inactive
same,Potency,[7],inactive
same,Potency,[8],inactive
Clc1ccc(N2CCN(Cc3c[nH]c4ncccc34)CC2)cc1,Potency,[1],inactive
same,Potency,[2],inactive
same,Potency,[3],inactive
same,Potency,[4],inactive
same,Potency,[5],50.1 µM (active)
same,Potency,[6],inactive
same,Potency,[8],inactive

# From PubChem BioAssay (NCATS)
